Measured values as given in PubChem BioAssay (EPA / NIEHS).
Results filed as inconclusive are left out. Calls of active or inactive are those of the source. How the source made its calls, unless noted: active means hit-call score of the fitted dose curve at least 0.9, where 1 is the maximum; inconclusive means response in the unintended direction; inactive means score below 0.9.

What was measured:
[1] = IUF_NPC4_neurite_area_120hr: Leibniz Research Institute for Environmental Medicine (IUF) 120-hour Neuronal Morphology Assay for Neurite Area (NPC4) (AID 2284305)
Summary of the method: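 Human fetal neural progenitor spheres (0.3 mm) plated on poly-D-lysine/laminin in N2 differentiation medium, exposed 120 h (7 concentrations, DMSO ≤0.1%, half-medium refresh day 3). Fixed, TUBB3 immunostained; mean neurite area per neuron by Omnisphero skeletonization.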

[2] = IUF_NPC2-5_cytotoxicity_72hr: Cytotoxicity Assessment at 72 hours in the Leibniz Research Institute for Environmental Medicine (IUF) Neural Progenitor Cell Migration and Differentiation Assay for Cytotoxicity (NPC2-5) (AID 2284306);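 further: LDH release into supernatant measured by resorufin fluorescence marking membrane damage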
Summary of the method: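 Human fetal primary neural progenitor spheres (0.3 mm) plated on poly-D-lysine/laminin in N2 differentiation medium, exposed from day 0 at 37C. LDH-dependent resazurin-to-resorufin fluorescence in supernatant at 72 h; 7 concentrations, DMSO at most 0.1%.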

[3] = IUF_NPC2-5_cytotoxicity_120hr: Cytotoxicity Assessment at 120 hours in the Leibniz Research Institute for Environmental Medicine (IUF) Neural Progenitor Cell Migration and Differentiation Assay (NPC2-5) (AID 2284307);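 on AC50: LDH released into supernatant as membrane damage marker via resorufin fluorescence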
Procedure: IUF_NPC2-5 is a cell-based, multiplexed assay that uses hNPC, a human primary neural progenitor cells, with measurements taken at 72 or 120 hours after chemical dosing in a 96-well plate. Human neural progenitor cells (hNPC) are generated from human fetal brain cortex at gestational week (GW) 16-19. In the neural progenitor cell migration and differentiation assay (NPC2-5), hNPCs grown as spheres are plated on an extracellular matrix and migrate and differentiate out of the sphere core. The processes radial glia migration, neuronal and oligodendrocyte migration as well as neuronal differentiation, neuronal morphology and oligodendrocyte differentiation are studied using automated phase contrast imaging and automated fluorescence imaging in combination with high content image analysis. In parallel, the cell viability is assessed using an alamar blue viability assay and the cytotoxicity using a lactate dehydrogenase dependent membrane integrity assay.IUF_NPC2-5_cytotoxicity_120hr is one of 12 assay components measured from the IUF_NPC2-5 assay. It is designed to measure cytotoxicity at 120hr due to loss of membrane integrity. LDH measurements are performed from medium supernatants of each well and are based on the reduction of resazurin to resorufin measured as fluorescence signal (relative fluorescence unit) in a multiplate reader. Data from the IUF_NPC2-5_cytotoxicity_120hr component was analyzed at the endpoint IUF_NPC2-5_cytotoxicity_120hr in the positive analysis fitting direction relative to the dynamic range and baseline of activity. Using a type of viability reporter, gain-of-signal activity can be used to understand cytotoxicity effects.
Culture protocol: After the cell expansion period the cells are cultured for up to four weeks in which they are passaged every week as described in 3.6. Between one to three days after passaging spheres at a size of 0.3 mm are picked for the test method. […] Therefore, half of the test condition solution (e.g. solvent control or compound dilution) is replaced by freshly prepared test condition solution.Test Method: Migration distance and cytotoxicity is determined after 72 hours based on brightfield images of each well. […] On the ICC images, migration after 120 hours, neuronal and oligodendrocyte number, neuronal morphology and neuron/oligodendrocyte specific migration is assessed. immunocytochemical staining (ICC) generates an image for each sphere. The plates are scanned using an automated high content imaging device and all nuclei and their positions are determined automatically based on their intensity and size. […]

[4] = IUF_NPC2-5_cell_number_120hr: Cell Number Assessment at 120 hours in the Leibniz Research Institute for Environmental Medicine (IUF) Neural Progenitor Cell Migration and Differentiation Assay (NPC2-5) (AID 2284308; active means hit-call score of the fitted dose curve at least 0.9, where 1 is the maximum; inactive means score below 0.9;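 further: count of Hoechst-stained nuclei in migration zone around plated human neural progenitor spheres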)
Summary of the method: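 Counting of all Hoechst-stained nuclei in the migration area at 120 h, versus DMSO control. Primary hNPC spheres differentiated on poly-D-lysine/laminin in N2 medium at 37C, dosed from day 0 (7 concentrations, DMSO ≤0.1%), half-refed day 3.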

[5] = IUF_NPC2-5_viability_120hr: Viability Assessment at 120 hours in the Leibniz Research Institute for Environmental Medicine (IUF) Neural Progenitor Cell Migration and Differentiation Assay (NPC2-5) (AID 2284312; active means hit-call score of the fitted dose curve at least 0.9, where 1 is the maximum; inactive means score below 0.9)
Summary of the method: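 Human fetal neural progenitor spheres (0.3 mm) plated on poly-D-lysine/laminin in N2 differentiation medium, exposed 120 h with half-medium refresh at day 3. Viability by alamar blue resazurin fluorescence; 7 concentrations, DMSO max 0.1%.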

[6] = VALA_TUBHUV_Agonist_CellCount: Viability Assessment in the VALA Sciences human Umbilical Vein Endothelial Tubule Formation (TUBHUV) Agonism Assay (AID 2284309)
Procedure: VALA_TUBHUV_Agonist is a cell-based, multiplexed assay that uses human umbilical vein endothelial cells (HUVEC). Measurements were taken 72 hours after chemical dosing in a 96-well plate.VALA_TUBHUV_Agonist_CellCount is the one of two assay components measured from the VALA_TUBHUV_Agonist assay. It is designed to make measurements of viability, a form of viability reporter, as detected with fluorescence intensity signals by HCS Fluorescent Imaging technology. Data from the assay component VALA_TUBHUV_Agonist_CellCount was analyzed at the endpoint, VALA_TUBHUV_Agonist_CellCount, in the positive analysis fitting direction relative to DMSO as the negative control and baseline of activity. Using a type of viability reporter, loss-of-signal activity can be used to understand viability. To generalize the intended target to other relatable targets, this assay endpoint is annotated to the cell cycle intended target family, where the subfamily is cell count.
[…]

[7] = VALA_TUBHUV_Antagonist_CellCount: Viability Assessment in the VALA Sciences human Umbilical Vein Endothelial Tubule Formation (TUBHUV) Antagonism Assay (AID 2284310)
Summary of the method: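 HUVEC co-cultured with HDF (1:3) 3 days in 10 ng/ml VEGF, then 3 days with compounds in VEGF medium. Fixed, nuclear stain and CD31 immunofluorescence, imaged; cell counts fitted versus 0.1% DMSO, loss of signal read as lower viability.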

[8] = VALA_TUBIPS_Agonist_TubuleLength: VALA Sciences human iPS-derived Endothelial Tubule Formation (TUBIPS) Agonism Assay (AID 2284311)
Summary of the method: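 Human iPS-derived endothelial cells were exposed to compound for 72 h. Tubule formation was imaged by high-content fluorescence and scored as gain of signal relative to DMSO vehicle (agonist mode).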

[9] = VALA_MIGHUV2_CellCount: Viability Assessment in the VALA Sciences human Umbilical Vein Endothelial Cell Migration (MIGHUV) Assay, Area of Scratch Wound after Recovery (AID 2284314)
Procedure: VALA_MIGHUV2_BCatenin is a cell-based, multiplexed assay that uses umbilical vein-derived endothelial cells (HUVEC). Measurements were taken 24 hours after chemical dosing in a 96-well plate.VALA_MIGHUV2_CellCount is the one of two assay components measured from the VALA_MIGHUV2 assay. It is designed to make measurements of viability, a form of viability reporter, as detected with fluorescence intensity signals by HCS Fluorescent Imaging technology. Data from the assay component VALA_MIGHUV2_CellCount was analyzed at the endpoint, VALA_MIGHUV2_CellCount, in the positive analysis fitting direction relative to DMSO as the negative control and baseline of activity. Using a type of viability reporter, loss-of-signal activity can be used to understand viability. To generalize the intended target to other relatable targets, this assay endpoint is annotated to the cell cycle intended target family, where the subfamily is cell count.
Cells were seeded on 384-well microplates (day-0) at a density of 9000 cells per well for detection of wound area recovery or 4000 cells per well for detection of beta-catenin (CTNB) immunoreactivity and incubated in Endothelial Cell Growth Medium (CAI, San Diego; catalog 211-500). After 24 hours of culture, the HUVEC plates were scratched using a custom scratch head with the Bravo liquid handling system. This created a 'wound' area without cells in each well. Test chemical was added within 30 min, each tested in 3-replicates across a 6-point concentration response (0.1 % DMSO vehicle control). 'ScratchOnly' Plates were incubated for a 24 h 'wound recovery' period and then fixed with 4% paraformaldehyde. Hoechst dye was used to visualize cell nuclei in the wound area, and CTNB immunofluorescence for visualizing CTNB-positive nuclei (beta-Catenin (L54E2) Mouse mAb (IF Preferred) 2677; Cell Signaling Technology, Danvers, MA). Each HUVEC plate included neutral vehicle control (0.1 % DMSO) treated wells and Cytochalasin D (actin cytoskeletal disrupter) or BIO-acetoxime (synthetic GSK3 inhibitor) as positive reference controls for endothelial migration and nuclear translocation of CTNB, respectively.

[10] = VALA_TUBIPS_Antagonist_TubuleLength: VALA Sciences human iPS-derived Endothelial Tubule Formation (TUBIPS) Antagonist Assay (AID 2284313)
Summary of the method: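 Cells grown 3 days with 10 ng/ml VEGF, then exposed to compounds in VEGF medium for another 3 days. After fixation, nuclear stain and CD31 immunofluorescence imaging gave mean total tubule length against 0.1% DMSO; suramin (100 uM) inhibition control.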

Measured: AC50

OCC(O)CO
inactive: [1] | [2] | [3] | [4] | [5]

O=C1NC(=O)C(c2ccccc2)(c2ccccc2)N1
inactive: [1] | [2] | [3] | [4] | [5]

Cc1ccc(-c2cc(C(F)(F)F)nn2-c2ccc(S(N)(=O)=O)cc2)cc1
inactive: [6] | [7] | [8] | [9]

O=C1OC(c2ccc(O)cc2)(c2ccc(O)cc2)c2ccccc21
inactive: [6] | [7] | [8]

Nc1nc(Cl)nc2c1ncn2[C@H]1C[C@H](O)[C@@H](CO)O1
active: [6] 1.56 µM | [10] 1.78 µM | [9] 2.48 µM
inactive: [7]

CCCCC(CC)COP(=O)(OCC(CC)CCCC)OCC(CC)CCCC (configuration not stated)
inactive: [6] | [7] | [9]

COC(=O)[C@H]1[C@H]2C[C@@H]3c4[nH]c5cc(OC)ccc5c4CCN3C[C@H]2C[C@@H](OC(=O)c2cc(OC)c(OC)c(OC)c2)[C@@H]1OC
inactive: [6] | [8] | [9]

CN(C)CCCN1c2ccccc2Sc2ccc(Cl)cc21
active: [1] 8.38 µM | [2] 15.3 µM | [3] 5.75 µM | [4] 12.8 µM | [5] 10.9 µM

CC(=O)CC(c1ccccc1)c1c(O)c2ccccc2oc1=O (configuration not stated)
inactive: [1] | [2] | [3] | [4] | [5]
